Measured values published in PubChem BioAssay (NCI).
This is part of a sample that, as a whole, favours compounds with a hit. Of some 83,000 tested, about 20% had one in any assay.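 Interpretation: 100, growth as untreated; towards 0, rising growth inhibition; 0, no net growth; 0 to -100, cell death. Compounds scoring below 10 were considered active.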 Values without a mark were called inactive. Active and inactive are the calls of the source.

What was measured:
Assay in all cases: NCI-60 one-dose screen, 48 h (100 = growth as untreated, 0 = no growth, -100 = all killed)
Settings in all cases: 10 µM unless noted
T-47D breast = test system: T-47D breast
BT-549 breast = test system: BT-549 breast
MDA-MB-435 melanoma = test system: MDA-MB-435 melanoma
SW-620 colon = test system: SW-620 colon
MCF7 breast = test system: MCF7 breast
HCT-116 colon = test system: HCT-116 colon
HCC-2998 colon = test system: HCC-2998 colon
KM12 colon = test system: KM12 colon

| SMILES | growth (T-47D breast) | growth (BT-549 breast) | growth (MDA-MB-435 melanoma) | growth (SW-620 colon) | growth (MCF7 breast) | growth (HCT-116 colon) | growth (HCC-2998 colon) | growth (KM12 colon) |
| --- | --- | --- | --- | --- | --- | --- | --- | --- |
| N#Cc1c(-c2ccccc2)nc2c(c(-c3ccc(Cl)cc3)nn2-c2ccccc2)c1-c1ccc([N+](=O)[O-])cc1 | 90.2% | 111% | 103% | 96.1% | 91.7% | 88.9% | 120% | 102% |
| CC1=C2CC/C(C)=C/CC[C@]3(C)O[C@H]3CC/C(C)=C/[C@H]2OC1 | 86% | 106% | 98.7% | 107% | 105% | 101% | 99.6% | 120% |
| CC1(C)CC(=O)C2=C(C1)C(c1ccc(Cl)cc1)n1ncc(C#N)c1N2 (centres undefined) | 85.8% | 103% | 103% | 99.3% | 95.4% | 98.4% | 107% | 110% |
| CN1CCN(Cc2ccc(NC(=O)c3cncc(C#Cc4cnc(N)cc4C#N)c3)cc2C(F)(F)F)CC1 | 24.7% | 37.5% | 2.03% (active) | -2.02% (active) | 18.7% | 1.47% (active) | 22.5% | 5.45% (active) |
| COCCn1cc(-c2nc(-c3cc4cccnc4n3C)cs2)c2ccccc21 | -36.7% (active) | 24.9% | 6.84% (active) | 28.9% | 6.6% (active) | 23.5% | 57.8% | 4.96% (active) |
| CCOC(=O)C1=C(CCl)N(C)C(=O)NC1c1ccc2c(c1)OCO2 (centres undefined) | 35.6% | 37.8% | 26.6% | 8.16% (active) | 51.8% | 19.1% | 94.6% | 73.1% |
| CS(=O)(=O)c1ccc(-c2nc3ccccc3n2CC(=O)N/N=C/c2ccccc2)cc1 | 82.4% | 95.9% | 97.2% | 103% | 89.3% | 81% | 98.9% | 107% |
| O=C(NCCNC(c1ccccc1)C(NCCNC(=O)c1ccccc1)c1ccccc1)c1ccccc1 (centres undefined) | 97.8% | 96.4% | 114% | 57.8% | 70.7% | 53.8% | 105% | 100% |
| Clc1cccc(C2Cc3cnccc3-c3[nH]c4ccncc4c32)c1 (centres undefined) | 34.4% | 50.1% | 39.5% | 44.7% | 20.4% | 32.5% | 76.7% | 44.3% |
| COc1ccc2cc(-c3nc4ccc(C)cn4c3NCc3ccco3)c(=O)[nH]c2c1 | 47.1% | 66.1% | 86.8% | 87.1% | 74.1% | 57.5% | 95.6% | 77.7% |
| COc1ccc(-c2cc(-c3cccnc3)nc3sc4c(N)c(C(C)=O)c(-c5ccccc5)nc4c23)cc1OC | 59.4% | 34.9% | 45.7% | 109% | 65.3% | 67.6% | 80.1% | 76.2% |
| CC/C(=C(\c1ccc(Cl)cc1)c1ccc(OCCN2CCCCC2)cc1)c1ccc(O)cc1 | 4.66% (active) | 58.3% | 2.07% (active) | -35.7% (active) | 3.41% (active) | -56.5% (active) | 37.5% | 17.5% |
| CS(=O)(=O)Nc1cc(-c2ccc3ncnc(Nc4ccc(OCc5ccccn5)c(Cl)c4)c3c2)cnc1Cl | -25.3% (active) | -3.21% (active) | 7.34% (active) | 5.12% (active) | 4.74% (active) | 9.28% (active) | 3.04% (active) | -5.09% (active) |
| O=C(NN1C(=O)CSC1c1cccc([N+](=O)[O-])c1)c1ccc(NC(=O)c2ccccn2)cc1 (centres undefined) | 94.7% | 99.6% | 98.9% | 104% | 89.2% | 98.3% | 90% | 93.8% |
| O=c1c2ccccc2n(C[C@H]2CO2)c2ccccc12 | 12.6% | -4.38% (active) | -61.5% (active) | 0.352% (active) | -4.75% (active) | 2.21% (active) | -70% (active) | -16.4% (active) |
| O=C(/C=C/c1cn(-c2ccccc2)nc1-c1ccccc1)CCC(=O)NO | 96.7% | 101% | 112% | 108% | 91.6% | 84% | 111% | 96.9% |
| CCCCCCCCCCCCCCCCCCOc1ccccc1CC(=O)NCC[N+](C)(C)C | 73.2% | 57.6% | 73.1% | 45.1% | 57.6% | 45.2% | 29.9% | -27% (active) |
| C=C1C(=O)O[C@H]2[C@H]1CC/C(COC(=O)/C=C\C(=O)NCc1ccc(Cn3c(=O)sn(CCCCl)c3=O)cc1)=C\CC[C@@]1(C)O[C@@H]21 | 61.5% | 88.2% | 52.8% | 22.1% | 41.8% | 26.6% | 100% | 99.4% |
| O=C(N/N=C/c1ccc(Cl)cc1)c1ccc(NC(=O)c2ccccn2)cc1 | 52.1% | 62.7% | 63.8% | 71.5% | 52.3% | 5.15% (active) | 72.3% | 73.2% |
| N#Cc1nn(-c2cc(=O)[nH]c3ccc(Br)cc23)c(N)c1C#N | 56.1% | 85.1% | 95.5% | 83.5% | 104% | 85.7% | 78.5% | 109% |
| C=CCn1cc(-c2nc3ccccc3s2)c2cc(-c3ccc4c5c(cccc35)C(=O)N(CCO)C4=O)ccc21 | 78.1% | 99.4% | 109% | 98.9% | 80.2% | 96.7% | 101% | 105% |
| COc1cc(-c2cc(-c3ccc(Nc4nc(Nc5ccc(Cl)cc5)nc(Nc5ccc(Cl)cc5)n4)cc3)no2)cc(OC)c1OC | 45.9% | 88.6% | 71.5% | 89.1% | 49.4% | 66.2% | 61.3% | 83.8% |
| Cc1ccc(-c2csc(NC(=O)CSc3nc(N)cc(N)n3)n2)cc1 | 19.6% | 52.1% | 63.2% | 93.6% | 50.6% | 41.8% | 86.8% | 77.5% |
| Oc1c(CN2CCC(N3CCOCC3)CC2)cc(Cc2cc(CN3CCC(N4CCOCC4)CC3)c(O)c3ncccc23)c2cccnc12 | 21.5% | 33.5% | 20.3% | 28.2% | 5.06% (active) | 11.5% | 0.162% (active) | 17.1% |
| COc1ccc(Nc2ncc(I)c(NCCCNC(=O)C3CCC3)n2)cc1 | 43% | -73.8% (active) | 49.4% | 12.9% | 3.83% (active) | -30.3% (active) | 25.4% | 5.46% (active) |
| N#CSc1c[nH]c2ccc(/C=C/C(=O)/C=C(O)/C=C/c3ccc4[nH]cc(SC#N)c4c3)cc12 | 19.4% | 15.7% | -2.07% (active) | 9.56% (active) | 10.5% | 9.39% (active) | 46.3% | 24.9% |
| CN(C)C1CN(C(=O)c2cc(-c3ccc4ncnc(N5CCc6cc(F)c(Cl)cc65)c4c3)cnc2N)C1 | 4.73% (active) | -12.8% (active) | 9.39% (active) | 19.1% | 5.85% (active) | 10.6% | 15.3% | 18.2% |
| O=S(=O)(Nc1cc(Sc2nc3ccccc3s2)c(O)c2ccccc12)c1ccc2ccccc2c1 | 79.5% | 105% | 95.4% | 108% | 81.7% | 90.6% | 109% | 92.6% |
